# According to PubChem BioAssay AID1117361 (Southern Research Institute, 2015):
# Out of some 3,600 compounds screened, about 900 (25%) were called active. How the calls were made is not given here. A selection follows. Entries with a potency or affinity are not part of this list.
# Target: Protein Tat (Human immunodeficiency virus type 1 group M subtype B (isolate HXB2)) (UniProt P04608)
# Experiment: HIV-1 Tat–TAR interaction blockers – biochemical, fluorescence polarization, FAM-labeled TAR RNA, counter-screen for Vif-APOBEC3G degradation inhibitor project, dose response (AID 1117361)
# Conditions: Tat-TAR RNA binding; series mostly up to 100 µM; inhibition: at the top concentration
SMILES,inhibition,outcome
Cc1ccc(CN2C(=O)CCC2C(=O)N2CCN(c3ccc(F)cc3)CC2)cc1 (stereo unspecified),2.73% (inactive),–
CC(=O)n1c(Cl)c(NC(=O)CCl)c2ccccc21,3.38% (inactive),–
CC(NC(=O)C(NS(=O)(=O)c1cccs1)C(C)C)c1ccc(S(N)(=O)=O)cc1 (stereo unspecified),–,inactive
Cc1cc(C)cc(NCCC#N)c1,–,inactive
CCOC(=O)CC1Sc2ccccc2NC1=O (stereo unspecified),–,inactive
Cc1cc(C)n(Cc2ccc(NC(=O)c3nn(C)cc3[N+](=O)[O-])cc2)n1,–,inactive
Cc1ccc2[nH]c(=O)c(CN(Cc3cccnc3)C(=O)c3ccncc3)cc2c1,–,inactive
COC(=O)Nc1sc2nc(C)cc(C)c2c1-n1cccc1,8.78% (inactive),–
O=C(COc1ccc([N+](=O)[O-])cc1)NC(C(=O)O)C(O)c1cccc([N+](=O)[O-])c1 (stereo unspecified),12.4% (inactive),–
CCn1c(COc2ccc(=O)n(-c3ccccc3)n2)nnc1SCc1ccc(C)cc1,–,inactive
CCc1ccc(NC(=O)C(C)Oc2nnc(-c3cccs3)c(-c3cccs3)n2)cc1 (stereo unspecified),2.7% (inactive),–
Cc1ccccc1SCc1noc(C(=O)NC(C)C)c1C(=O)O,6.08% (inactive),–
CN(Cc1cccs1)C(=O)Cn1cnc2ccccc2c1=O,–,inactive
COc1ccc([N+](=O)[O-])cc1CSc1nnc(NC(C)=O)s1,9.9% (inactive),–
COCCSc1nnc(NC(=O)Cc2ccccc2OC)s1,8.11% (inactive),–
Oc1ccc(/C=C/c2cnccn2)cc1,–,inactive
Cc1ccc(C)c(S(=O)(=O)Nc2ccc3scnc3c2)c1,1.36% (inactive),–
O=C(Nc1nncs1)c1c(F)c(F)c(F)c(F)c1F,19.1% (inactive),–
O=C(CN(C1CCCCC1)S(=O)(=O)c1ccccc1)N1CCCC1,5.41% (inactive),–
Cc1nc2ccccn2c1/C(O)=C1\C(=O)C(=O)N(CCCn2ccnc2)C1c1ccncc1 (stereo unspecified),18.9% (inactive),–
CCN(CC)CCCN1CC(O)=C(c2nc3ccccc3s2)C1=N,5.41% (inactive),–
Cc1cc(Nc2ccc(C)c(C)c2)n2nc(C)nc2n1,2.03% (inactive),–
O=S(=O)(Nc1ccc(N2CCOCC2)cc1)c1ccccc1,–,inactive
Cc1cc(C(=O)N2CCOCC2)n(-c2ccccc2)n1,4.73% (inactive),–

SMILES,inhibition,outcome
Cc1nn(-c2c(Cl)cc(Cl)cc2Cl)c(=O)c2ccccc12,8.35% (inactive),–
CC(Sc1nnnn1-c1ccccc1)C(=O)Nc1ccc(Cl)cn1 (stereo unspecified),–,inactive
O=C(CN1C(=O)C2CC=CCC2C1=O)OCCN1C(=O)c2ccccc2C1=O (stereo unspecified),–,inactive [at 50 µM]
Cc1ccc(CCNC(=O)C2CCC(=O)N2C2CCCC2)cc1 (stereo unspecified),1.36% (inactive),–
Cc1c(NS(=O)(=O)c2cccc(C(=O)NCc3ccncc3)c2)c(=O)n(-c2ccccc2)n1C,0.68% (inactive),–
O=S(=O)(NCc1ccccc1Cl)c1cnc[nH]1,2.73% (inactive),–
CNC(=S)N(Cc1ccc(OC)cc1)C1CC(=O)N(c2ccc(Cl)cc2)C1=O (stereo unspecified),10.8% (inactive),–
CCN1CCN(Cc2ccc(NC(=O)Nc3ccccc3)cc2)CC1,–,inactive
CCCC(=O)NNC(=O)Nc1ccccc1,10.3% (inactive),–
COc1ccc2cc(C(=O)Nc3ccc(O)cc3)sc(=O)c2c1OC,25.6% (inactive),–
O=C(NCC1CCCO1)c1c(O)c2c([nH]c1=O)CCCC2 (stereo unspecified),–,inactive
CC[n+]1c(/C=C2\C=C(C)CC(C)(C)C2)sc2ccccc21,9.02% (inactive),–
CCC(C)NC(=O)CSc1ccc(S(=O)(=O)N2CCN(Cc3ccccc3)CC2)cn1 (stereo unspecified),–,inactive
Cc1csc(NC(=O)CCSCCc2ccccn2)n1,–,inactive
CCOc1ccc(NC(=S)/C(=C(\[O-])c2ccc(C)c([N+](=O)[O-])c2)[n+]2ccccc2)cc1,16.2% (inactive),–
C=C(C)COc1ccc2c(C)c(C)c(=O)oc2c1OCC(=C)C,3.38% (inactive),–
COc1ccc(NC(=O)CN(C)S(=O)(=O)c2ccc3c(c2)CCC(=O)N3)c(OC)c1,3.38% (inactive),–
Cn1c(SCC(=O)N2CCCC2)nc2ccccc2c1=O,–,inactive
CCC(Sc1nc2c(c(=O)n1CC)SC(C)C2)C(=O)OC (stereo unspecified),4.05% (inactive),–
CC(=O)NCCn1c(SCC(=O)Nc2ccc(C)cc2)nc2ccccc2c1=O,–,inactive
Cc1noc(NS(=O)(=O)c2ccc(NC(=O)CSc3nnc(-c4ccccc4)n3C3CCCCC3)cc2)c1C,–,inactive
Cc1nc(NCc2ccccc2)c2cc[nH]c2n1,–,inactive
Cc1cc(C)n(CC(O)CN2c3ccccc3Sc3ccccc32)n1 (stereo unspecified),–,inactive
CC1CCCCN1Cc1ccc(N(C)C)cc1 (stereo unspecified),2.7% (inactive),–

SMILES,inhibition,outcome
O=C(NN=C1CCCC1)C(=O)Nc1cccc(C(F)(F)F)c1,–,inactive
Cc1ccc(C(=O)Nc2cccnc2)cc1NC(=O)c1ccco1,–,inactive
O=C(Nc1cccc(C(F)(F)F)c1)c1cccnc1NCCc1ccccc1,–,inactive
O=C(Nc1ccccc1)c1ccc2nc(-c3ccco3)c(-c3ccco3)nc2c1,–,inactive
COC(=O)C1=C(C)Nc2ncnn2C1c1ccc(OC(=O)c2ccccc2)cc1 (stereo unspecified),7.43% (inactive),–
CC(=O)c1ccccc1NC(=O)COC(=O)CN1C(=O)C2CCCCC2C1=O (stereo unspecified),3.3% (inactive),–
COCCn1c(-c2ccc(OC)cc2)nc2ccccc21,–,inactive
N#Cc1cn(CCOc2ccccc2F)c2ccccc12,–,inactive
Cc1ccc(C(=O)N2c3ccc(F)cc3CCC2C)o1 (stereo unspecified),10.9% (inactive),–
CC(Cc1c[nH]c2ccccc12)C(=O)NCc1ccco1 (stereo unspecified),5.68% (inactive),–
COC(=O)COc1ccc(S(=O)(=O)NCc2ccco2)cc1Cl,0.68% (inactive),–
CN(C)CCNc1oc(COc2ccc(Cl)cc2)nc1C#N,11.6% (inactive),–
O=C(NNC(=O)c1cc(OCC(F)(F)F)ccc1OCC(F)(F)F)c1cccc(C(F)(F)F)c1,–,inactive
Cc1cc(-n2c(C)cc(C(=O)COC(=O)CN=C3NS(=O)(=O)c4ccccc43)c2C)no1,11.5% (inactive),–
COC(=O)C1(C(=O)OC)NOC2C(=O)N(c3ccccc3)C(=O)C21 (stereo unspecified),0.68% (inactive),–
O=C1CCCC2=C1C(c1ccsc1)CC(=O)N2c1ccccc1 (stereo unspecified),7.43% (inactive),–
O=C(c1cccc(S(=O)(=O)N2CCCC2)c1)N1CCOCC1,–,inactive
COc1ccc(OCCOC(=O)c2cc(S(=O)(=O)N3CCOCC3)c(Cl)cc2Cl)cc1,5.01% (inactive),–
COc1ccc(CN2CCSCC2)cc1C,2.34% (inactive),–
O=C(O)c1cc(Nc2cc(Cl)c3nonc3c2[N+](=O)[O-])ccc1O,–,inactive
CCC(=O)OCCNc1cc(Sc2nc3ccccc3[nH]2)c2nonc2c1[N+](=O)[O-],8.25% (inactive),–
CN(CCO)c1cc(Sc2nc3ccccc3s2)c2nonc2c1[N+](=O)[O-],–,inactive
O=[N+]([O-])c1c(Nc2ccccc2O)cc(Cl)c2nonc12,–,inactive
